Source: PubChem BioAssay (NCATS)
Results filed as inconclusive are left out. Entries that show only a call come without a potency. Activity calls are given as the source filed them. Unless noted, the call rests on the fitted dose curve; in most records, active means well fitted inhibition curve with a large enough effect; inconclusive means small, poorly fitted or top-dose-only effect; inactive means flat fitted curve, though single readings scatter.

Experiments:
[1] = target: Glutathione peroxidase 1 (Homo sapiens) (UniProt P07203); assay: Primary qHTS Assay for Inhibitors of Recombinant Selenoprotein Glutathione Peroxidase 1 (GPX1) (AID 1845191); further: nearly all actives have a fitted effect of over 65% in size; further: potency means the concentration at half of the fitted maximal effect
Sequence of Glutathione peroxidase 1 (Homo sapiens) (P07203 whole entry, looked up): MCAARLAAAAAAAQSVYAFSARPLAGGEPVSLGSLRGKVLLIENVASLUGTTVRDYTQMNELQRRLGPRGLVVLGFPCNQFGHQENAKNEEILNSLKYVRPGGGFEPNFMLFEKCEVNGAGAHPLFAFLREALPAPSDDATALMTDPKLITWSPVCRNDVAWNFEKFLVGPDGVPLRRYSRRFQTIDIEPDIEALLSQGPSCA
Summary of the method: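 Recombinant GPX1 (10 nM final) was preincubated with compound for 30 min at room temperature, then reacted with 1 mM GSH, 0.5 mM CHP, 0.5 mM NADPH and 100 nM glutathione reductase; NADPH fluorescence (340/450 nm) was read at 0 and 15 min.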

[2] = target: Phospholipid hydroperoxide glutathione peroxidase GPX4 (Homo sapiens) (UniProt P36969); assay: Primary qHTS Assay for Inhibitors of Recombinant Selenoprotein Glutathione Peroxidase 4 (GPX4) (AID 1845192); further: nearly all actives have a fitted effect of over 65% in size
Sequence of Phospholipid hydroperoxide glutathione peroxidase GPX4 (Homo sapiens) (P36969 whole entry, looked up): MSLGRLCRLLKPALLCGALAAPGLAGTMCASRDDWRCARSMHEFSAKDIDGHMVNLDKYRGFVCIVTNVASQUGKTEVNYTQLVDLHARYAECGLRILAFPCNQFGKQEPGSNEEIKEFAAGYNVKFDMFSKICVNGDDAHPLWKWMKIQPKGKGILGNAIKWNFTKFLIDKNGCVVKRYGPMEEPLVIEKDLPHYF
Summary of the method: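 GR-coupled readout: 100 nM GR, 1 mM GSH, 0.5 mM NADPH; NADPH fluorescence (ex 340/em 450 nm) read at t=0 and after 15 min RT. GPX4 200 nM, preincubated 30 min with compound; substrate 0.5 mM CHP.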

[3] = qHTS profiling for inhibitors of Plasmodium falciparum proliferation (AID 504749); further: nearly all actives have a fitted effect of over 60% in size; further: potency means the concentration at half of the fitted maximal effect; conditions: P. falciparum in erythrocytes, SYBR Green DNA, 72 h, at 28.7 µM (top of the series)
Summary of the method: (§1)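 P. falciparum-infected erythrocytes (0.3% parasitemia, 2.5% hematocrit final) were exposed to compounds for 72 h at 37 C in 5% CO2, then lysed with SYBR Green buffer overnight at room temperature; parasite DNA fluorescence was normalized to artemisinin and DMSO controls.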

3D7 = assay: as above; conditions: P. falciparum in erythrocytes, SYBR Green DNA, 72 h; series mostly up to 28.7 µM
Summary of the method: as §1

7G8 = assay: as above; conditions: P. falciparum in erythrocytes, SYBR Green DNA, 72 h; series mostly up to 28.7 µM
Summary of the method: as §1

AA1029 = assay: as above; conditions: P. falciparum in erythrocytes, SYBR Green DNA, 72 h; series mostly up to 28.7 µM
Summary of the method: as §1

[4] = qHTS drug screen for cell cycle checkpoint inhibitors in PARPi-resistant BRCA-mutant ovarian cancer cell lines. (AID 1963452; calls by dose curve); conditions: PEO1/OlaR viability, CellTiter-Glo luminescence, 96 h, stronger effect = lower value
Summary of the method: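 PEO1, PEO4 and PEO1/OlaR ovarian cancer cells, 600 per well, exposed 96 h at 37C to a dilution series. Viability read by CellTiter-Glo luminescence, normalized to DMSO and empty wells; activity summarized as Z-AUC.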

[5] = measured here: PEO1 parental Z-AUC

In the case of `COc1ccc(-c2cc(=S)ss2)cc1`, the Potency [1] is reported as 11.4 µM (active), the Potency [2] is reported as “inactive” and the activity, negative = inhibition ([3]; parasite line A) is reported as -10.3% (inactive). The activity, negative = inhibition ([3]; parasite line B) was -12.9% (inactive), the Potency (3D7) was “inactive” and the Potency (7G8) was 12.6 µM (active). The Potency (AA1029) was “inactive”.

In the case of `O=C(O)CCCC[C@@H]1CCSS1`, the Potency [2] is reported as “inactive”.

In the case of `C#C[C@]1(O)CC[C@H]2[C@@H]3CCc4cc(O)ccc4[C@H]3CC[C@@]21C`, the Potency [1] is reported as “inactive”, the Potency [2] is reported as “inactive” and the Z-AUC [4] is reported as -0.519 (inactive). For the same compound, the Z-AUC [4, 5] was 0.139, the Z-AUC ([4]; measured here: PEO4 Z-AUC) was 0.344 and the activity, negative = inhibition ([3]; parasite line A) was 17.5% (inactive). The activity, negative = inhibition ([3]; parasite line B) was 5.92% (inactive), the Potency (3D7) was “inactive” and the Potency (7G8) was “inactive”. For the same compound, the Potency (AA1029) was “inactive”.

In the case of `CCCCCC[C@@H](O)C/C=C\CCCCCCCC(=O)O`, the Potency [1] is reported as “inactive”, the activity, negative = inhibition ([3]; parasite line A) is reported as -10.4% (inactive) and the activity, negative = inhibition ([3]; parasite line B) is reported as -8.48% (inactive). The Potency (3D7) was “inactive”, the Potency (7G8) was “inactive” and the Potency (AA1029) was “inactive”.

In the case of `Nc1c(CC(=O)O)cccc1C(=O)c1ccc(Br)cc1`, the Potency [1] is reported as “inactive”, the Potency [2] is reported as “inactive” and the activity, negative = inhibition ([3]; parasite line A) is reported as 12.5% (inactive). The activity, negative = inhibition ([3]; parasite line B) was 11.2% (inactive), the Potency (3D7) was “inactive” and the Potency (7G8) was “inactive”. The Potency (AA1029) was “inactive”.

With `CCCCCCCCCCCCCCCC(=O)OC(C)C` the Potency [1] was “inactive”, the Potency [2] was “inactive” and the Potency (3D7) was “inactive”. For the same compound, the Potency (7G8) was “inactive” and the Potency (AA1029) was “inactive”.

With `C=CC(N)CCC(=O)O` (stereo not given) the Potency [1] was “inactive”, the Potency [2] was “inactive” and the activity, negative = inhibition ([3]; parasite line A) was 0.626% (inactive). For the same compound, the activity, negative = inhibition ([3]; parasite line B) was 10.5% (inactive), the Potency (3D7) was “inactive” and the Potency (7G8) was “inactive”. For the same compound, the Potency (AA1029) was “inactive”.

In the case of `COc1cc(/C=C/C(=O)CC(=O)/C=C/c2ccc(O)c(OC)c2)ccc1O`, the Potency [1] is reported as “inactive”, the Z-AUC [4] is reported as -0.374 (inactive) and the Z-AUC [4, 5] is reported as -0.396. For the same compound, the Z-AUC ([4]; measured here: PEO4 Z-AUC) was -0.434, the Potency (3D7) was 10 µM (active) and the Potency (7G8) was 11.2 µM (active).

In the case of `NC(=O)C(c1ccccc1)(c1ccccc1)[C@@H]1CCN(CCc2ccc3c(c2)CCO3)C1`, the Potency [1] is reported as “inactive”, the Potency [2] is reported as “inactive” and the activity, negative = inhibition ([3]; parasite line A) is reported as -17.4% (inactive). The activity, negative = inhibition ([3]; parasite line B) was -5.16% (inactive), the Potency (3D7) was “inactive” and the Potency (7G8) was 11.2 µM (active).

In the case of `CC1OC1P(=O)(O)O` (stereo not given), the Potency [1] is reported as “inactive”, the Potency [2] is reported as “inactive” and the activity, negative = inhibition ([3]; parasite line A) is reported as -11.9% (inactive). For the same compound, the activity, negative = inhibition ([3]; parasite line B) was 1.11% (inactive), the Potency (3D7) was “inactive” and the Potency (7G8) was “inactive”. The Potency (AA1029) was “inactive”.

For `OCC1O[C@H]([S-])[C@H](O)[C@@H](O)[C@@H]1O.[Au+]` (stereo not given in full), the Potency [2] was “inactive”.

For `O=C1C(SCCO)=C(SCCO)C(=O)c2ccccc21`, the Potency [2] was “inactive”.

In the case of `Cc1ccc(O)c(-n2nc3ccccc3n2)c1`, the activity, negative = inhibition ([3]; parasite line A) is reported as 4.17% (inactive), the activity, negative = inhibition ([3]; parasite line B) is reported as 15.3% (inactive) and the Potency (3D7) is reported as “inactive”. The Potency (7G8) was “inactive” and the Potency (AA1029) was “inactive”.

For `Nc1ccn([C@H]2O[C@H](CO)[C@@H](O)C2(F)F)c(=O)n1`, the Potency [2] was “inactive”.

For `Nc1ccc(C(=O)O)c(O)c1`, the activity, negative = inhibition ([3]; parasite line A) was 9.01% (inactive), the activity, negative = inhibition ([3]; parasite line B) was -22.6% (inactive) and the Potency (3D7) was “inactive”. The Potency (7G8) was “inactive” and the Potency (AA1029) was “inactive”.

For `Clc1ccccc1-c1nc(-c2ccncc2)no1`, the activity, negative = inhibition ([3]; parasite line A) was 11.4% (inactive), the activity, negative = inhibition ([3]; parasite line B) was -1.37% (inactive) and the Potency (3D7) was “inactive”. For the same compound, the Potency (7G8) was 10 µM (active) and the Potency (AA1029) was “inactive”.
